This passage reports composite z-score and z-score results from PubChem BioAssay.

A short description of experiment [1]: small molecules captured by biotinylated probe aFSTL3 – biochemical, small-molecule microarray, fluorescence 635/667, stem cell growth factor project, primary screen (AID 1064).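 Note: measures binding of the biotinylated anti-FSTL3 antibody to printed compounds.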 The note with it: higher = more signal.
A short description of experiment [2]: binders from COS7 lysate, DM2A8 probe, primary screen, torsin A project, cell lysate, small-molecule microarray, fluorescence 635/667 (AID 1065). The note with it: higher = more signal, COS7 lysate expressing mutant human TOR1A.
Experiment [3] is described as follows: small molecules captured by biotinylated probe aFGF2 – biochemical, small-molecule microarray, fluorescence 635/667, stem cell growth factor project, primary screen (AID 1067).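 Note: measures binding of biotinylated aFGF2 protein to printed compounds on slides; z-score merges feature fluorescence and signal-to-noise across triplicate slides.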 The conditions noted are these: higher = more signal.
A short description of experiment [4]: small molecules captured by biotinylated probe aFGF10 – biochemical, small-molecule microarray, fluorescence 635/667, stem cell growth factor project, primary screen (AID 1071).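 Note: score merges 667 nm spot intensity and signal to noise from triplicate slides.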 The note with it: higher = more signal.
Experiment [5] has as its target Neurogenic locus notch homolog protein 2 (Homo sapiens) (UniProt Q04721). In words: small molecules binding Notch2 protein – biochemical, small-molecule microarray, 635 nm fluorescence, stem cell growth factors, primary screen (AID 1073). The conditions noted are these: higher = more signal.
Experiment [6] concerns the target Pro-neuregulin-1, membrane-bound isoform (Homo sapiens) (UniProt Q02297). Put plainly: small molecules binding neuregulin-1 protein – biochemical, small-molecule microarray, fluorescence 635/667, psychiatric disease protein project, primary screen (AID 1075).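 Note: score combines 667 nm spot fluorescence with signal to noise.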 The note with it: NRG1 binding, 635 nm fluorescence, higher = more signal.
Experiment [7] has as its system Neuregulin-1 EGF-like domain. Put plainly: small molecules binding NRG1 EGF domain – biochemical, small-molecule microarray, 635 nm fluorescence, primary screen (AID 1081).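 Note: binding of the protein to compounds printed on small-molecule microarray slides.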 The note with it: higher = more signal.
Experiment [8] is described as follows: FRG1 expression reporter modulators in myotubes – cell-based, C2C12 myotubes, firefly/Renilla luciferase, luminescence, FRG1 inhibition for FSHD, primary screen (AID 1084). The conditions noted are these: FRG1 promoter luciferase, higher = more signal, called active from +8 up or from −8 down.
The nature of experiment [9]: small molecules captured by biotinylated probe aFST – biochemical, small-molecule microarray, fluorescence 635/667, stem cell growth factor project, primary screen (AID 1086).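 Note: score merges 667 nm fluorescence with signal-to-noise of each printed compound spot.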 The conditions noted are these: higher = more signal.
Experiment [10] is described as follows: binders of probe aHhip on microarray, primary screen, stem cell growth factor project, biochemical, small-molecule microarray, fluorescence 635/667 (AID 1087).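 Note: score merges spot fluorescence at 667nm with spot signal to noise ratio.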 The conditions noted are these: higher = more signal.

Activity calls are given as the source filed them.

Chain of Pro-neuregulin-1, membrane-bound isoform (Homo sapiens) (Q02297 whole entry, looked up, the tested form may be a part, canonical isoform): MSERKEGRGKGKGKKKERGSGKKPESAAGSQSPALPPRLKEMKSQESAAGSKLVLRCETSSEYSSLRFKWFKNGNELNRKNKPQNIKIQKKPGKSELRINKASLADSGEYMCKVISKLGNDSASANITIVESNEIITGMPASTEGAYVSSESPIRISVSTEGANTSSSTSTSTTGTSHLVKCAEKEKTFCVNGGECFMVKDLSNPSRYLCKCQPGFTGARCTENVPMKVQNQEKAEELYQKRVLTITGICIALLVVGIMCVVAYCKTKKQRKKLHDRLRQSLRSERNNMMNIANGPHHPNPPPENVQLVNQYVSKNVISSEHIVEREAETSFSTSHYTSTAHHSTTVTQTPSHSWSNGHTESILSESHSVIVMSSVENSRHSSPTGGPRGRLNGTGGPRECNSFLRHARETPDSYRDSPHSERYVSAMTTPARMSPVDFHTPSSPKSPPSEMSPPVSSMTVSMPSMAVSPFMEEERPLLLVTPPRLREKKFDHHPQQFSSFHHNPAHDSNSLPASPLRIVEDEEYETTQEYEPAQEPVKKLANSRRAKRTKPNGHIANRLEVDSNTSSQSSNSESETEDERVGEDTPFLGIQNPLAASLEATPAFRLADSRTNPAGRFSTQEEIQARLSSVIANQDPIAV
Chain of Neurogenic locus notch homolog protein 2 (Homo sapiens) (Q04721 whole entry, looked up, canonical isoform): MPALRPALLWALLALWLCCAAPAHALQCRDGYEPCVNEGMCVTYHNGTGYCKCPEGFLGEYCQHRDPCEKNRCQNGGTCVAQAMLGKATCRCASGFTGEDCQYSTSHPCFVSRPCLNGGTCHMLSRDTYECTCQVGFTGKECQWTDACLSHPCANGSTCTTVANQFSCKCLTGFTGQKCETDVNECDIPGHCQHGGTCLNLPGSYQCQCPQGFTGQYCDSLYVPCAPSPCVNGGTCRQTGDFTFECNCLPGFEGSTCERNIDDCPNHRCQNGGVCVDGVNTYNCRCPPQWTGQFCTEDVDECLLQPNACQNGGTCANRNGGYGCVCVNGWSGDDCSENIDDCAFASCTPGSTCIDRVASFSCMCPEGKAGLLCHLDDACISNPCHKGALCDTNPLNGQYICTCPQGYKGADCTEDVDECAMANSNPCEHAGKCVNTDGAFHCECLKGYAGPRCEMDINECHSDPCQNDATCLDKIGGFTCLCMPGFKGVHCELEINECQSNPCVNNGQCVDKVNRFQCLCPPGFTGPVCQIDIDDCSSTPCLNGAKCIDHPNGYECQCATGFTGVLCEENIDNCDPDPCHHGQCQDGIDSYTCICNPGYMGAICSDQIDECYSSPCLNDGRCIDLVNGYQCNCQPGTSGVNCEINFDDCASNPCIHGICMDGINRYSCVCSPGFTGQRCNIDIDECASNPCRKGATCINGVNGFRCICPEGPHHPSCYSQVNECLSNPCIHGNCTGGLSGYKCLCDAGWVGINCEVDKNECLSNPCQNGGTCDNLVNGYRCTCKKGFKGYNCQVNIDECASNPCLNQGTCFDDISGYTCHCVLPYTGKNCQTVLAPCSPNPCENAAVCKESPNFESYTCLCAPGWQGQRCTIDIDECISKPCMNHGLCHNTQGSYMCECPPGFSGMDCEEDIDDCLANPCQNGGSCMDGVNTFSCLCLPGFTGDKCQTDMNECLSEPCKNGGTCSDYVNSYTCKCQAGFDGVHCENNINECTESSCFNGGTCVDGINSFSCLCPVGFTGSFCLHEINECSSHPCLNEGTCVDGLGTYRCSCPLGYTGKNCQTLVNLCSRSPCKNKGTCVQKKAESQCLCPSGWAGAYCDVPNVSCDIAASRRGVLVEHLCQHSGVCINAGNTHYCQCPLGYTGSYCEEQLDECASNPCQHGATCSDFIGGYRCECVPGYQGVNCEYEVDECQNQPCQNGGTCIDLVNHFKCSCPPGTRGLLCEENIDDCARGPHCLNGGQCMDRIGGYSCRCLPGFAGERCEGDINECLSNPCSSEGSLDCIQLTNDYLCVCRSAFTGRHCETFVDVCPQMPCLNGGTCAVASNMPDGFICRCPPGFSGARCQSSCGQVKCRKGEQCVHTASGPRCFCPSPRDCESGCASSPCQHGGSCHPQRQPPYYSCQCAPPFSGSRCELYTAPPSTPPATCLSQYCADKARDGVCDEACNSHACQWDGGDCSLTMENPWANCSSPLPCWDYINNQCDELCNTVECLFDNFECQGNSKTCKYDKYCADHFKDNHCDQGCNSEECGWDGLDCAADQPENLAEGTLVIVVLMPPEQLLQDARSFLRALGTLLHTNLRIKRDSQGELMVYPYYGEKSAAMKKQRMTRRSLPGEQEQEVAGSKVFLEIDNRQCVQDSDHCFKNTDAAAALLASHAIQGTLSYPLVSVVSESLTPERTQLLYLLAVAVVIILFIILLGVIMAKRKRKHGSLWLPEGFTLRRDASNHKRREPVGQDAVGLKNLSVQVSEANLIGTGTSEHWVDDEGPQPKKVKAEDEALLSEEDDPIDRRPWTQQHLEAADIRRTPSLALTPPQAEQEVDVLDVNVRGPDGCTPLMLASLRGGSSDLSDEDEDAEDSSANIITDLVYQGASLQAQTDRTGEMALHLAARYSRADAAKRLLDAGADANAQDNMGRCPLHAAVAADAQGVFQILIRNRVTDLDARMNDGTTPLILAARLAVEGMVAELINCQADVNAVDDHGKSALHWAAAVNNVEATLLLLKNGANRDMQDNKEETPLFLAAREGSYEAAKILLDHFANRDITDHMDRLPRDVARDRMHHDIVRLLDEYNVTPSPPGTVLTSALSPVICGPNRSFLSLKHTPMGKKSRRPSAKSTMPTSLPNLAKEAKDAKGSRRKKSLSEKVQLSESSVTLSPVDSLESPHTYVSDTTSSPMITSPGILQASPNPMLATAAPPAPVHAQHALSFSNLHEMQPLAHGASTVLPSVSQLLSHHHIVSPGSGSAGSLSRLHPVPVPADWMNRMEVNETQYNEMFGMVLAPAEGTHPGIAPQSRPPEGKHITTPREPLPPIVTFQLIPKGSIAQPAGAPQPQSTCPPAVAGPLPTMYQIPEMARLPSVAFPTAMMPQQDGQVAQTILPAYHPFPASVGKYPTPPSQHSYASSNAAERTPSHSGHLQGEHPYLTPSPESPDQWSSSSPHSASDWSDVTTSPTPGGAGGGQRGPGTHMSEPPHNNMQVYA

On to `CCOC(=O)C[C@H]1[C@H](OC(=O)c2ccc(-c3ccccc3)cc2)[C@@H](NC(=O)C2CCCCC2)c2cc(OCCCO)ccc2N1C(=O)Cc1ccc(OC)cc1`, for which the composite z-score in experiment [1] is -0.114; in [2] it was 0.279; in [3] it was -0.0369; in experiment [4], 0.0887; in experiment [5], 0.215; in [6] it was 0.157. The composite z-score was -0.481 in [7], 0.241 in experiment [9] and 0.0722 in experiment [10]. The z-score in experiment [8] was -0.054 (inactive).

Consider `C[C@H]1C2[C@H](Cc3ccccc3)NC(=O)[C@]23C(=O)N[C@@H](Cc2ccccc2)C(=O)N2CCC[C@H]2C(=O)NC/C=C/CC/C=C/C3[C@@H]2O[C@]12C` (stereo not given in full), for which the composite z-score in experiment [1] was 0.0522; in experiment [2] it was 0.483; in [3], -0.129; in experiment [4] it was 0.75; in experiment [5], 0.237; in [6], 0.0519. Besides, the composite z-score is 1.03 in experiment [7], 0.101 in [9] and -0.0618 in [10]. Further, the z-score in experiment [8] was 1.28 (inactive).

In the case of `COc1ccc(CCNC(=O)[C@@H]2c3ccccc3C(=O)N(C(C)C)[C@H]2c2ccc(CO)cc2)cc1`, the composite z-score was 1.42 in [1]; -0.489 in experiment [2]; -0.142 in experiment [3]; -0.92 in experiment [4]; -1.48 in [5]; 0.0203 in [6]. In addition, the composite z-score in [7] was 0.209; in experiment [9], -0.36; in [10] it was -0.379. The z-score in experiment [8] was -1.15 (inactive).

For the compound `COc1cc(CO)cc(I)c1O[C@H]1C=C(C(=O)NCCO)C[C@@H](N(CCN2CCOCC2)C(=O)C2CCCO2)[C@@H]1O` (stereo not given in full), the composite z-score in experiment [1] was -0.351; in experiment [2], 0.193; in experiment [3], -0.109; in experiment [4] it was 0.228; in [5], 1.14; in experiment [6] it was -0.34. The composite z-score in [7] was 0.201; in experiment [9], 0.0496; in experiment [10], -0.0383. Also, the z-score in experiment [8] is 0.104 (inactive).

For the compound `COC(=O)[C@@]1(Cc2ccc(F)cc2)[C@H]2c3cc(C(=O)N4CCCC4)n(C[C@H](O)CO)c3C[C@H]2CN1C(=O)c1ccccc1`, the composite z-score in experiment [1] worked out at 0.468; in experiment [2] it was 0.501; in experiment [3], 0.474; in experiment [4], 0.697; in experiment [5], 1.17; in [6], 2.15. Further, the composite z-score in experiment [7] turned out to be 1.16; in [9], 1.42; in experiment [10], 1.35. Moreover, the z-score in experiment [8] was 3.49 (inactive).

`COCCOC(=O)N1C(=O)[C@@]2(c3cc(C#CCNC(N)=O)ccc31)[C@H](c1ccc(O)cc1)N1[C@H](c3ccccc3)[C@H](c3ccccc3)OC(=O)[C@H]1[C@@H]2C(=O)N1CCc2cc(OC)c(OC)cc2C1`: the composite z-score in [1] was determined as 0.141; in experiment [2] it was 0.0344; in experiment [3] it was 0.0525; in experiment [4], 0.67; in [5] it was 1.07; in experiment [6], 1.06. For the same compound, the values for the composite z-score in experiment [7], in [9] and in experiment [10] were 0.786, 0.39 and -0.0427, respectively. Besides, the z-score in [8] is 0.411 (inactive).

For `CC1C2C(CCCO)=CC(C3C(=O)N(C)C(=O)C23)N1Cc1cccc(OC(F)(F)F)c1` (stereo not given), the composite z-score in [1] is -0.0014; in [2], 0.289; in experiment [3], 0.0653; in experiment [4] it was 0.647; in experiment [5], 0.929; in experiment [6] it was 2.04. Moreover, the figures for the composite z-score in experiment [7], in experiment [9] and in experiment [10] were 1.37, 0.155 and 0.289, respectively. Further, the z-score in experiment [8] is 0.0511 (inactive).

Take `CN1C(=O)C2C=CC(C(O)COCc3ccccc3)N(Nc3ccc([N+](=O)[O-])cc3[N+](=O)[O-])C2C1=O` (stereo not given): the composite z-score in experiment [1] was 0.0982; in experiment [2], -0.0795; in [3], 0.0952; in experiment [4], 0.475; in [5] it was 0.172; in experiment [6], 0.0948. Also, the composite z-score is 0.752 in [7], 0.329 in experiment [9] and -0.167 in experiment [10]. Besides, the z-score in [8] was 1.16 (inactive).

Regarding `O=C1N(Cc2ccccc2)Cc2ccccc2C[C@@]12COC(c1ccc(OCCCO)cc1)=N2`, the composite z-score in experiment [1] was 1.18; in experiment [2], 0.455; in experiment [3], -0.0428; in experiment [4] it was -0.0784; in experiment [5] it was -0.0568; in experiment [6], 0.605. Further, the composite z-score came out at 1.21 in experiment [7], 0.419 in experiment [9] and 0.369 in [10]. Also, in [8], the z-score is -1.58 (inactive).

For `COc1ccc([Si](C)(C)[C@@H]2[C@@H](CC(=O)N3Cc4ccccc4C[C@H]3CO)O[C@]3(C(=O)N(Cc4ccc(I)cc4)c4ccccc43)[C@H]2C)cc1`, the composite z-score is -0.127 in [1]; 0.0826 in [2]; -0.136 in [3]; 0.184 in experiment [4]; 0.472 in experiment [5]; 0.537 in experiment [6]. Further, the results for the composite z-score in [7], in experiment [9] and in [10] were 0.909, 0.259 and -0.204, respectively. Besides, the z-score in experiment [8] was -2.83 (inactive).

For the compound `COC(=O)[C@]1(Cc2ccccc2CN=[N+]=[N-])N=C(c2ccc(OCCCO)cc2)O[C@@H]1c1ccccc1N=[N+]=[N-]`, the composite z-score in [1] was 0.0455; in [2] it was 0.157; in experiment [3] it was -0.0465; in [4], -0.223; in [5], -0.206; in experiment [6] it was 0.829. In addition, the figures for the composite z-score in [7], in experiment [9] and in [10] were 1.18, 0.163 and -0.266, respectively. The z-score in experiment [8] is 3.39 (inactive).

On to `CC(C)(C)OC(=O)CC[C@@]1(C(=O)N2CCOCC2)N=C(c2ccc(OCCCO)cc2)O[C@@H]1c1ccccc1CN=[N+]=[N-]`, for which the composite z-score worked out at 0.12 in experiment [1]; 0.161 in experiment [2]; 0.254 in experiment [3]; 0.674 in experiment [4]; 1.1 in experiment [5]; 1.88 in experiment [6]. For the same compound, the composite z-score was 1.31 in [7], 0.694 in experiment [9] and 0.186 in experiment [10]. For the same compound, the z-score in [8] was 3.86 (inactive).

Turning to `CN1C(=O)C2C=CC(C(O)c3ccc(I)cc3)N(N(c3ccccc3)c3ccccc3)C2C1=O` (stereo not given), the composite z-score was 0.75 in [1]; -0.272 in [2]; -0.0507 in [3]; -0.454 in experiment [4]; 0.333 in experiment [5]; 0.495 in [6]. Further, the composite z-score in [7] was -0.0493; in experiment [9], 0.428; in experiment [10] it was -0.176. Besides, in experiment [8], the z-score is 0.586 (inactive).

Take `COCCCNC(=O)[C@@]1(Cc2ccccc2I)c2ccccc2C(=O)N(Cc2ccccc2OC)[C@H]1c1ccc(CO)cc1`: the composite z-score in [1] is 0.841; in experiment [2], 0.32; in experiment [3], 0.096; in [4] it was 0.655; in [5] it was -1.09; in experiment [6], 1.3. For the same compound, the values for the composite z-score in [7], in experiment [9] and in experiment [10] were 1.3, -0.523 and -0.195, respectively. Besides, the z-score in experiment [8] was -2.86 (inactive).

As for `CC(C)C[C@H]1NC(=O)CNC(=O)[C@@]23C(=O)N[C@@H](Cc4ccccc4)C2[C@H](C)[C@@]2(C)O[C@H]2C3/C=C/C/C=C\CNC1=O` (stereo not given in full), the composite z-score in [1] was -0.564; in experiment [2], 0.11; in experiment [3], -0.159; in [4] it was 0.582; in [5], -0.222; in experiment [6] it was 0.205. Further, the results for the composite z-score in [7], in [9] and in experiment [10] were 0.598, 0.136 and -0.0121, respectively. For the same compound, in experiment [8], the z-score was 1.81 (inactive).

For the compound `O=C1c2ccccc2[C@](Cc2ccccc2I)(C(=O)NCCN2CCOCC2)[C@H](c2ccc(CO)cc2)N1Cc1ccccc1C(F)(F)F`, the composite z-score is -0.103 in experiment [1]; 0.321 in [2]; -0.1 in experiment [3]; 0.0371 in experiment [4]; 0.614 in experiment [5]; 1.2 in experiment [6]. Moreover, the composite z-score in experiment [7] is 1.25; in experiment [9], 0.558; in experiment [10] it was 0.0156. The z-score in [8] is -1.66 (inactive).
